Measurements as given in PubChem BioAssay (NCATS).
Several values for one entry are separate records, joined by “and”; a condition that tells them apart may be missing. Identical values can stand only once. Results filed as inconclusive are left out. Activity calls are given as the source filed them. The call rests on the fitted dose curve; in most records, active means well fitted curve in the direction sought with a large enough effect; inconclusive means small, poorly fitted or top-dose-only effect, or another doubt; inactive means no such curve, though single readings can be large; an effect the other way counts as inactive or inconclusive.

What was measured:
[1] = Cell Viability - Renal Proximal Tubule (AID 545); conditions: renal proximal tubule cells viability, primary cells of rat origin; at 91.7 µM (top of the series); further: nearly all actives have a fitted effect of over 40% in size
Outline: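 Rat renal proximal tubule primary cells, 1000/well, exposed to compounds for 40 hr at 37 °C in complete medium; cellular ATP read by CellTiter-Glo luminescence. AC50 from concentration-response fitted with standard Hill equation.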

[2] = Cellular Toxicity (caspase-3) Jurkat (AID 655); conditions: Jurkat caspase-3 activation, luminescence, DMSO = 0%, tamoxifen = 100%; at 92.2 µM (top of the series);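 further: cells exposed to compound for 16 h at 37 °C before reading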
Outline: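 Jurkat cells (5000/well) in complete medium exposed 16 h at 37 C; caspase-3/7 activity read by Caspase-Glo luminescence after 20 min at room temperature. Normalized to DMSO and 100 uM tamoxifen; AC50 from Hill fits.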

[3] = Cell Viability - LYMP2-001 (AID 921);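 further: 0% = DMSO only and full inhibition = tetraoctylammonium bromide control wells; nearly all actives have a fitted effect of over 70% in size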
Outline: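 Human lymphoblastoid LYMP2-001 cells, 2500 per well, in complete medium, treated 24 h at 37 C. Viability from cellular ATP by CellTiter-Glo luminescence; AC50 from Hill-equation fits of qHTS concentration-response.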

[4] = MultiTox-Fluor Cytotoxicity Assay - LYMP1-002 - Live Cells (AID 955);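 further: cells exposed to compound for 16 hours; on the % scale 0 is the no-effect control and ±100 the full control effect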
Outline: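 Read-out is live-cell protease activity (cell-permeant GF-AFC substrate, fluorescence Ex/Em=405/510), where a decrease indicates acute toxicity. Human lymphoblastoid cells were treated 16 hours at 37 C in a concentration series, and AC50 values came from standard Hill modelling.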

[5] = MultiTox-Fluor Cytotoxicity Assay - LYMP1-003 - Dead Cells (AID 961); further: nearly all actives have a fitted effect of over 70% in size
Outline: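 LYMP1-003 lymphoblastoid, 2500 cells/well, 5 hr settle then 16 hr cpd at 37 C; MultiTox-Fluor reagent 60 min RT; Ex/Em 485/520 dead-cell signal; norm. DMSO = 0%, 15 uM tetraoctylammonium bromide = 100%; Hill AC50.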

[6] = Cell Viability - LYMP1-003 - Assay at 24 hr (AID 963);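 further: plate controls were DMSO only for no effect and tetraoctylammonium bromide positive control for full effect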
Outline: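 Cells seeded at 2500/well, 5 hr at 37 C; compounds added; 24 hr at 37 C; CellTiter-Glo added, 30 min room temperature; luminescence read. Decrease in ATP taken as cytotoxicity, AC50 from Hill modelling.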

[7] = Cell Viability - LYMP2-003 (AID 965);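 further: cells exposed to compounds for 24 h before reading; nearly all actives have a fitted effect of over 50% in size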; further: potency means the concentration at half of the fitted maximal effect;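 on activity change, negative = cytotoxicity: 0% = DMSO only and full effect = 92 µM tetraoctylammonium bromide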
Outline: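 Human lymphoblastoid LYMP2-003 cells, 2500/well, exposed to compounds for 24 h at 37 C in complete medium. Viability read as intracellular ATP by CellTiter-Glo luminescence; AC50 from Hill-equation fits of qHTS concentration-response data.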

[8] = Cell Viability - LYMP2-005 (AID 967); further: potency means the concentration at half of the fitted maximal effect
Outline: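 Human lymphoblastoid LYMP2-005 cells, 2,500 per well in complete medium, rested 5 h at 37C then compound-treated 24 h at 37C. Intracellular ATP read by CellTiter-Glo luminescence after 30 min at room temperature; AC50 from Hill-equation fits of concentration-response data.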

[9] = Cell Viability - LYMP2-009 (AID 968); further: nearly all actives have a fitted effect of over 55% in size; further: potency means the concentration at half of the fitted maximal effect
[10] = Cell Viability - LYMP2-015 (AID 971);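 further: 0% = DMSO only and full effect = 92 µM tetraoctylammonium bromide; nearly all actives have a fitted effect of over 55% in size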
Outline: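 Luminescent ATP read-out (CellTiter-Glo) served as the viability measure after lymphoblastoid cells were exposed to compounds for 24 hours at 37 C. Concentration-response data were fitted with the Hill equation to give AC50.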

[11] = Cell Viability - LYMP2-021 (AID 974);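 further: compound exposure lasts 24 hours at 37 °C; nearly all actives have a fitted effect of over 55% in size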; further: potency means the concentration at half of the fitted maximal effect; on activity change, negative = cytotoxicity: on the % scale 0 is the no-effect control and ±100 the full control effect
Outline: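 Plate 2500 lymphoblastoid cells per well and incubate 5 hr at 37 C. Add compounds over a concentration range and incubate 24 hr at 37 C. Add CellTiter-Glo, wait 30 min at room temperature, read luminescence.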

[12] = Cell Viability - LYMP2-023 (AID 975); further: nearly all actives have a fitted effect of over 55% in size; further: potency means the concentration at half of the fitted maximal effect;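 on activity change, negative = cytotoxicity: cellular ATP measured by luciferase luminescence as viability proxy; plate controls were DMSO only for no effect and 92 µM tetraoctylammonium bromide control for full effect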
Outline: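 2500 cells/well, 5 hr 37 C; cpd 24 hr 37 C; CellTiter-Glo, 30 min RT; luminescence. qHTS conc-response, Hill fit -> AC50. Pos ctrl tetraoctylammonium bromide.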

[13] = Cell Viability - LYMP2-025 (AID 976); further: potency means the concentration at half of the fitted maximal effect;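 on activity change, negative = cytotoxicity: plate controls were DMSO only for no effect and tetraoctylammonium bromide control for full effect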
Outline: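 Seed 2500 LYMP2-025 cells/well; 5 hr at 37 C; add compound; 24 hr at 37 C; add CellTiter-Glo; 30 min RT; read luminescence. AC50 from Hill-modelled concentration-response.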

[14] = Cell Viability - LYMP2-002 (AID 977);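 further: compound exposure lasted 24 h at 37 °C; plate controls were DMSO only for no effect and 92 µM tetraoctylammonium bromide for full effect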
Outline: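 Human lymphoblastoid LYMP2-002 cells, 2500 per well, exposed to compounds for 24 h at 37 C in complete medium; viability read as intracellular ATP by CellTiter-Glo luminescence, AC50 from Hill fits.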

[15] = Cell Viability - LYMP2-006 (AID 978); further: on the % scale 0 is the no-effect control and ±100 the full control effect; nearly all actives have a fitted effect of over 60% in size
Outline: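 Human lymphoblastoid cells (LYMP2-006), 2500/well in complete medium, were treated with compound for 24 hr at 37 C. Cellular ATP was read by CellTiter-Glo luminescence after 30 min, and AC50 values came from Hill-equation fits of concentration-response data.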

[16] = Cell Viability - LYMP2-008 (AID 980); further: nearly all actives have a fitted effect of over 60% in size; further: potency means the concentration at half of the fitted maximal effect; on activity change, negative = cytotoxicity: on the % scale 0 is the no-effect control and ±100 the full control effect
Outline: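 qHTS, human lymphoblastoid line, 2500 cells/well; 5 hr preincubation, 24 hr compound, 37 C. CellTiter-Glo ATP luminescence. AC50 via Hill equation. Tetraoctylammonium bromide positive control.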

[17] = Cell Viability - LYMP2-014 (AID 983); further: nearly all actives have a fitted effect of over 50% in size; further: potency means the concentration at half of the fitted maximal effect;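 on activity change, negative = cytotoxicity: plate controls were DMSO only for no effect and 92 µM tetraoctylammonium bromide for full effect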
Outline: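 Luminescent ATP signal (CellTiter-Glo, 30 min at room temperature) serves as the viability read-out after 24 hr compound exposure at 37 C. Cells were seeded at 2500 per well and settled 5 hr beforehand.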

[18] = Cell Viability - LYMP2-026 (AID 989); further: nearly all actives have a fitted effect of over 50% in size; further: potency means the concentration at half of the fitted maximal effect
Outline: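 Luminescent ATP signal (CellTiter-Glo, 30 min room temperature) measures viable lymphoblastoid cells after 24 hr compound treatment at 37 C. Decreased ATP reflects acute toxicity; AC50 values come from Hill-equation modeling.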

[19] = Cell Viability - LYMP1-002 - Assay at 24 hr (AID 993); further: potency means the concentration at half of the fitted maximal effect; on activity change, negative = cytotoxicity: on the % scale 0 is the no-effect control and ±100 the full control effect
Outline: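 Cells plated 2500/well, 5 hr 37 C; compounds added, 24 hr 37 C; CellTiter-Glo added, 30 min RT; luminescence read. Tetraoctylammonium bromide positive control. Hill-equation AC50.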

[20] = Cell Viability - LYMP1-002 - Assay at 40 hr (AID 994); further: nearly all actives have a fitted effect of over 60% in size; further: potency means the concentration at half of the fitted maximal effect
Outline: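 Luminescent ATP signal served as the viability readout, with decreases taken as toxicity. Cells were treated with compounds across a concentration range for 40 hours at 37 C, and AC50 values came from standard Hill modeling.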

c1ccc2scnc2c1
inactive: activity change, negative = cytotoxicity [1] -4.16% | caspase-3 activation [2] -0.459% | Potency [3] | Potency [4] | Potency [5] | Potency [6] | Potency [7] | Potency [8] | Potency [9] | Potency [10] | Potency [11] | Potency [12] | Potency [13] | Potency [14] | Potency [15] | Potency [16] | Potency [17] | Potency [18] | Potency [19] | Potency [20]

O=S(=O)(O)c1ccccc1
inactive: activity change, negative = cytotoxicity [1] -1.46% | caspase-3 activation [2] 0.148% | Potency [3] | Potency [4] | Potency [5] | Potency [6] | Potency [7] | Potency [8] | Potency [9] | Potency [10] | Potency [11] | Potency [12] | Potency [13] | Potency [14] | Potency [15] | Potency [16] | Potency [17] | Potency [18] | Potency [19] | Potency [20]

O=C1CCc2ccccc2O1
inactive: activity change, negative = cytotoxicity [1] -10.3% | caspase-3 activation [2] 1.5% | Potency [3] | Potency [4] | Potency [5] | Potency [6] | Potency [7] | Potency [8] | Potency [9] | Potency [10] | Potency [11] | Potency [12] | Potency [13] | Potency [14] | Potency [15] | Potency [16] | Potency [17] | Potency [18] | Potency [19] | Potency [20]

O[C@@H]([C@H](O)[C@@H](O)CBr)[C@@H](O)CBr
inactive: activity change, negative = cytotoxicity [1] 2.79% | caspase-3 activation [2] 0.213% | Potency [3] | Potency [4] | Potency [5] | Potency [6] | Potency [7] | Potency [8] | Potency [9] | Potency [10] | Potency [11] | Potency [12] | Potency [13] | Potency [14] | Potency [15] | Potency [16] | Potency [17] | Potency [18] | Potency [19] | Potency [20]

O=C(O)c1ccccc1C(c1ccc(O)cc1)c1ccc(O)cc1
inactive: activity change, negative = cytotoxicity [1] 1.41% | caspase-3 activation [2] 1.36% | Potency [3] | Potency [4] | Potency [5] | Potency [6] | Potency [7] | Potency [8] | Potency [9] | Potency [10] | Potency [11] | Potency [12] | Potency [13] | Potency [14] | Potency [15] | Potency [16] | Potency [17] | Potency [18] | Potency [19] | Potency [20]

COc1ccc2nc(N)sc2c1
inactive: activity change, negative = cytotoxicity [1] -14.7% | caspase-3 activation [2] -5.35% | Potency [3] | Potency [4] | Potency [5] | Potency [6] | Potency [7] | Potency [8] | Potency [9] | Potency [10] | Potency [11] | Potency [12] | Potency [13] | Potency [14] | Potency [15] | Potency [16] | Potency [17] | Potency [18] | Potency [19] | Potency [20]

C=Cc1ccccc1Cl
inactive: activity change, negative = cytotoxicity [1] -4.37% | caspase-3 activation [2] -1.24% | Potency [3] | Potency [4] | Potency [5] | Potency [6] | Potency [7] | Potency [8] | Potency [9] | Potency [10] | Potency [11] | Potency [12] | Potency [13] | Potency [14] | Potency [15] | Potency [16] | Potency [17] | Potency [18] | Potency [19] | Potency [20]

Cc1ccc([N+](=O)[O-])cc1N
inactive: activity change, negative = cytotoxicity [1] -8.34% | caspase-3 activation [2] -0.45% | Potency [3] | Potency [4] | Potency [5] | Potency [6] | Potency [7] | Potency [8] | Potency [9] | Potency [10] | Potency [11] | Potency [12] | Potency [13] | Potency [14] | Potency [15] | Potency [16] | Potency [17] | Potency [18] | Potency [19] | Potency [20]

NC1=NC(S)C2N=CN=C2N1 (stereo unspecified)
active: Potency [7] 6.31 µM | Potency [8] 12.6 µM | Potency [9] 15.8 µM | Potency [11] 15.8 µM | Potency [12] 10 µM | Potency [13] 3.16 µM | Potency [16] 3.16 µM | Potency [17] 15.8 µM | Potency [18] 12.6 µM | Potency [19] 10 µM | Potency [20] 2 µM

CCCCCCCCCCCCCCC1CO1 (stereo unspecified)
inactive: activity change, negative = cytotoxicity [1] -7.28% | caspase-3 activation [2] 0.846% | Potency [3] | Potency [4] | Potency [5] | Potency [6] | Potency [7] | Potency [8] | Potency [9] | Potency [10] | Potency [11] | Potency [12] | Potency [13] | Potency [14] | Potency [15] | Potency [16] | Potency [17] | Potency [18] | Potency [19] | Potency [20]

CCCCOCCO
inactive: activity change, negative = cytotoxicity [1] 5.22% and -6.35% | caspase-3 activation [2] 0.121% and 0.365% | Potency [3] | Potency [4] | Potency [5] | Potency [6] | Potency [7] | Potency [8] | Potency [9] | Potency [10] | Potency [11] | Potency [12] | Potency [13] | Potency [14] | Potency [15] | Potency [16] | Potency [17] | Potency [18] | Potency [19] | Potency [20]

CC1(C)CC(N=C=O)CC(C)(CN=C=O)C1 (stereo unspecified)
inactive: activity change, negative = cytotoxicity [1] 13.5% | caspase-3 activation [2] 0.941% | Potency [3] | Potency [4] | Potency [5] | Potency [6] | Potency [7] | Potency [8] | Potency [9] | Potency [10] | Potency [11] | Potency [12] | Potency [13] | Potency [14] | Potency [15] | Potency [16] | Potency [17] | Potency [18] | Potency [19] | Potency [20]

Nc1ccc(Cl)cc1Cl
inactive: activity change, negative = cytotoxicity [1] -0.932% | caspase-3 activation [2] 0.852% | Potency [3] | Potency [4] | Potency [5] | Potency [6] | Potency [7] | Potency [8] | Potency [9] | Potency [10] | Potency [11] | Potency [12] | Potency [13] | Potency [14] | Potency [15] | Potency [16] | Potency [17] | Potency [18] | Potency [19] | Potency [20]
